For 26 compounds, growth results are on record in PubChem BioAssay (NCI).

Structures are written as SMILES. Compounds without any hit were thinned out: in the full panel of roughly 83,000, 20% have a hit.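 Percent growth is the endpoint: 0 to 100 indicates growth inhibition (40 means 60% inhibition), 0 means no net growth, and negative values indicate cell death.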 Values without a mark were called inactive. Active and inactive are the calls of the source. The calls were made as follows: active = growth percent below 10; inactive = the rest.

The test relates to HL-60(TB) leukemia. The test can be described thus: NCI-60 one-dose screen, 48 h (100 = growth as untreated, 0 = no growth, -100 = all killed). The conditions noted are these: 10 µM unless noted.
With `COc1ccc(C2C(C#N)=C(N)Oc3c2sc2c(C)cccc32)cc1` (stereo unspecified), the growth was -13.9% (active).
Take `Cc1ccc(C(=O)C2=C(O)C(=O)N(Cc3cccnc3)C2c2ccccc2F)o1` (stereo unspecified): the growth was 99.7%.
Take `COc1cc(CCn2nnc3c(Nc4ccc(N5CCOCC5)cc4)ncnc32)cc(OC)c1`: the growth was 106%.
With `O=c1cc(CNc2cc(F)cc(F)c2)c2ccc(I)cc2[nH]1` the figure was -32.6% (active); with `CCN(CC)CCCNc1cc(OC)c(OC)c2cccnc12`, 29.2%.
`O=C(CCl)N1c2ccccc2Sc2ccc3ccccc3c21`: the growth was -44.1% (active).
The same measure for `CCOc1nc(-c2ccccc2)cc2c(O)c(-c3nnco3)[nH]c(=O)c12`: 34.6%.
The same measure for `C=C(C)[C@@H]1CC[C@]2(C(=O)O)CC[C@]3(C)[C@H](CC[C@@H]4[C@@]5(C)CCC(N)C(C)(C)[C@@H]5CC[C@]43C)[C@@H]12` (stereo partly specified): -45.5% (active).
For `Nc1ccccc1-c1cc2c(c3c1[nH]c1ccccc13)CCCCC2`, the growth is 91.6%.
With `O=C(NCCCCO)c1cncnc1Nc1ccc2c(ccn2Cc2cccc(F)c2)c1` the figure was 100%; with `O=C(Cc1ccc(/C=C/C(=O)c2ncc[nH]2)cc1)Nc1cc(F)c(F)c(F)c1`, 7.25% (active); with `COc1cc2c(cc1OC)-c1cc(OC)c(OC)cc1C(CN(C)C)C2` (stereo unspecified), 69.8% [100 µM].
The same measure for `CC(/C=C1\SC(=S)N(CC(=O)NC(Cc2c[nH]c3ccccc23)C(=O)O)C1=O)=C\c1ccccc1` (stereo unspecified): 100%; for `O=[N+]([O-])c1ccc(O)cc1Br`: 99.9%; for `O=C(/C=C/C12c3ccccc3C(c3ccccc31)C1C(=O)NC(=O)C12)c1ccc(F)cc1` (stereo unspecified): -19.5% (active).
With `CCS(=O)(=O)Nc1cccc(Nc2c3cccc(C)c3nc3c(C)cccc23)c1OC` the figure was -16.4% (active); with `COc1ccc2c(c1)N(Cc1ccc(Cl)cc1)CCC2N1CCCC1=O` (stereo unspecified), 53.9%.
In the case of `COc1cccc(-c2nc3sccn3c2-c2ccnc(NCCCNS(=O)(=O)c3ccc(F)cc3)n2)c1`, the growth was 12.1%.
The same measure for `O=C1Nc2ccccc2/C1=C/C(=O)c1ccc(N2CCCCC2)cc1`: -6.32% (active); for `S=c1ssnc1-c1cccs1`: 95.1%; for `CN(C)CC/C=C1\c2ccccc2Sc2ccc(Cl)cc21`: 94.2%.
The same measure for `Cc1nn(-c2nc3ccccc3[nH]2)c2c1C(c1ccc(O)cc1)CC(=O)N2` (stereo unspecified): 82.1%.
With `O=C1/C(=C/c2ccc3c(c2)OCO3)SC(=S)N1CCc1ccc(O)cc1` the figure was 90.9%.
As to `CC(C)OP(=O)(OC(C)C)c1ncc(-c2ccc(C(F)(F)F)cc2)c(NC2CCCCCC2)n1`, the growth was -43.9% [33.3 µM] (active).
The same measure for `CCOC(=O)CC1CSC(N/N=C(/C)c2cccc(C(F)(F)F)c2)=N1` (stereo unspecified): 101%; for `CN(C)/N=C/c1ccccc1O`: 97.1%.
